# Experimental data as given in PubChem BioAssay AID1626 (SRMLSC, 2009).
# Where “and” joins values, the source holds several entries; their conditions need not be identical. Identical values can stand only once. The whole screen tested about 220,000 compounds, of which about 2,000 (0.91%) were called active. Roughly 2% stayed inconclusive and do not appear here. A selection follows. Measured potencies and affinities stand elsewhere. Values without a mark were called inactive. Rule as the data show it: inconclusive = inhibition above about 80% without an active follow-up result; inactive = below that; test concentration not stated here.
# Assay: M. tuberculosis H37Rv growth inhibitors, H37Rv strain (AID 1626);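 also: bacteria incubated seven days before Alamar blue readout; 0% = bacteria only wells and 100% = bacteria with antibiotic wells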
# Details: active compounds read high, concentration not given here
row,Compound,inhibition
1,COc1ccc(-n2c(SCC(=O)Nc3ccccc3)nc3c(c2=O)SCC3)cc1,6.14%
2,CCCC(CCC)C(=O)Nc1ccncc1,-10.4%
3,C=CCC(=O)OCCCCCCOc1ccc(C(=O)O)cc1,-13.9%
4,CCCCCCOc1ccc(/C(N)=N/O)cc1,5.99%
5,CC1(C)Cc2c(c(=S)nc(-c3ccccc3)n2CCO)CO1,7.44%
6,O=C(O)Cc1sc(NCc2ccco2)nc1-c1ccccc1,8.81%
7,O=C(Nc1ccc(S(=O)(=O)Nc2nccs2)cc1)C1CC(=O)N(c2ccccc2)C1 (stereo not drawn),-6.74%
8,COc1ccc(Br)cc1/C=N/NC(=O)c1ccco1,-2.04%
9,Cc1ccc(CNC(=O)C(=O)Nc2nccs2)cc1,10.4%
10,O=C(NCc1ccc(Cl)cc1)C(=O)Nc1nccs1,1.96%
11,O=C(/C=C/c1ccc(Br)cc1)NC(=O)c1ccccc1O,5.02%
12,CC(/C=C\c1ccccc1)=C/C(=O)O,2.72%
13,O=C(/C=C/c1cccnc1)c1ccc(NC(=O)c2cccc(Br)c2)cc1,8.79%
14,Cc1cccc(NC(=O)c2cccnc2)c1,1.57%
15,CC(/C=C\c1cccnc1)=C/C(=O)O,1.6% and 0.21%
16,O=C(O)CCC(=O)/C=C/c1ccccc1,-6.33%
17,O=C(O)/C=C/c1cccnc1,-0.59%
18,O=C(/C=C/c1ccccc1)NC(=O)c1ccccc1O,-10.8%
19,CCC/C=N/NC(=O)c1cc(Br)ccc1O,-8.13%
20,COc1cccc(-c2nc(N3CCN(c4ccccc4)CC3)c3ccccc3n2)c1O,-0.61%
21,CN1C=CC=C/C1=C1\SC(=S)N(CC(=O)O)C1=O,-3.47%
22,Cc1cccc(Cc2nnc(CCC(=O)NCc3ccncc3C)o2)c1,-3.05%
23,O=C(C1=NN[C@@H]2C(=O)N(c3cccc(C(F)(F)F)c3)C(=O)[C@H]12)c1cnccn1,-13.3%
24,S=C1NC(c2cccs2)=CC(c2ccc(Br)cc2)N1 (stereo not drawn),12.7%
25,COc1ccc(CC(=O)OCC(=O)Nc2cccc(Cl)c2)cc1,-0.87%

row,Compound,inhibition
1,CC(C)(CN1CCCCC1)NS(=O)(=O)c1ccc(Cl)cc1,3.88%
2,CN(C)/C=C(\C#N)C(=O)Nc1ccc(F)cc1,-3.02%
3,O=C(COC(=O)CNC(=O)c1cccc([N+](=O)[O-])c1)Nc1cccc(S(=O)(=O)N2CCCC2)c1,-1.39%
4,C#CCOCCOCCOCCNc1nc(N2CCN(C(=O)C([C@@H](C)CC)n3cc(C(N)CO)nn3)CC2)nc(N2CCN(C(=O)C([C@@H](C)CC)n3cc(C(N)COC(=O)C(F)(F)F)nn3)CC2)n1 (stereo partly drawn),-11.1%
5,CCOC(=O)NC(=O)c1cn(Nc2ncc(Cl)cc2C(F)(F)F)c(=O)[nH]c1=O,-8.73%
6,CCOC(=O)N1CCC(NC(=O)Cn2c3c(c(-c4ccccc4Cl)cc2=O)CCC3)CC1,-2.35%
7,CCOC(=O)Cn1c2c(c(=N)c3c1CCC3)CCCC2,-4.08%
8,CCNC(=S)N1CCC(c2nc3ccccc3s2)CC1,-0.93%
9,O=C(NCc1cccnc1)c1cccc(S(=O)(=O)N2CCOCC2)c1,0.09%
10,c1ccc2c(c1)CCc1c-2nc2ccccc2c1N1CCOCC1,4.28%
11,COc1ccc2c(-c3ccccc3)cc(N3CCOCC3)nc2c1,-14.6%
12,Cc1cccn2cc(-c3ccc(S(=O)(=O)N4CCCCC4)cc3)nc12,0.16%
13,c1ccc2c(c1)nc(N1CCCCCC1)c1ccccc12,3.85%
14,Oc1ccccc1-c1nc(N2CCCC2)c2ccccc2n1,-6.53%
15,c1ccc2c(c1)nc(N1CCCCC1)c1ccccc12,12.2%
16,c1ccc2c(N3CCCC3)nc(-c3ccncc3)nc2c1,6.26%
17,CC1CCN(c2nc(-c3ccccc3O)nc3ccccc23)CC1,-2.32%
18,c1ccc2c(N3CCCCC3)nc(N3CCCC3)nc2c1,-8.46%
19,CN1CCN(c2nc(-c3ccncc3)nc3ccccc23)CC1,3.8%
20,CC1CCN(c2ncnc3ccccc23)CC1,-8.39%
21,CC(C)(C)NS(=O)(=O)c1cc(C(=O)O)ccc1Cl,-11.1%
22,Cc1c(C#N)c(=O)c(-[n+]2ccccc2)c([S-])n1-c1ccc(Cl)cc1,3.17%
23,O=C(O)c1ccc(NC2=C(n3nnc4ccccc43)C(=O)c3ccccc3C2=O)cc1,-3.22%
24,Cc1cc([N+](=O)[O-])c(Cl)cc1NC(=O)C(C)C,-3.38%
25,O=C(O)c1ccc2c(c1)-c1nc3ccccc3n1C2=O,-6.82%

row,Compound,inhibition
1,COc1ccc(-c2ccc3ccccc3n2)cc1OC,12.8%
2,Cc1ccc(C)c(NC(=S)N2CCN(Cc3ccccc3)CC2)c1,-5.34%
3,Cc1cc(C)cc(N(C(C)C(=O)N2CCCCC2)S(C)(=O)=O)c1 (stereo not drawn),7.53%
4,O=C(COc1ncnc2ccccc12)N1CCN(c2ccccc2)CC1,5.1%
5,COC(=O)c1ccc2ccccc2n1,-11.4%
6,NNC(=O)c1ccc2ccccc2n1,27%
7,COc1ccc(-n2cc(-c3ccccc3)c3c(N4CCN(CCO)CC4)ncnc32)cc1,0.66%
8,CCOc1ccc(-n2cc(-c3ccccc3)c3c(=O)[nH]cnc32)cc1,64.1%
9,O=P1(Oc2ccccc2)OCCCS1 (stereo not drawn),12.1%
10,COC(=O)CC(c1ccc(F)cc1)n1c(C)ccc1C (stereo not drawn),-0.04%
11,c1ccc(CN2CCC(Nc3ncnc4sccc34)CC2)cc1,7.78%
12,Cc1ccccc1Nc1nc(NCc2ccco2)c2ccccc2n1,1.73%
13,c1ccc(CN2CCC(Nc3nc(-c4cccnc4)nc4ccccc34)CC2)cc1,11.5%
14,c1cncc(-c2nc(NCc3ccco3)c3ccccc3n2)c1,-4.8%
15,Oc1ccccc1-c1nc(NCC2CCCO2)c2ccccc2n1 (stereo not drawn),9.18%
16,Fc1ccccc1-c1nc(NCc2ccco2)c2ccccc2n1,0.67%
17,c1ccc(Nc2nc(NCC3CCCO3)c3ccccc3n2)cc1 (stereo not drawn),2.76%
18,Oc1ccccc1-c1nc(NCc2ccco2)c2ccccc2n1,-6.38%
19,CCCn1c(CN2CCN(c3cccc(Cl)c3)CC2)nc2c1c(=O)n(C)c(=O)n2C,7.42%
20,Cc1cc(C)nc(-n2ncc3c2CC(c2ccc(F)cc2)CC3=O)n1 (stereo not drawn),-3.92%
21,CCCN1CCN(C(=O)Cn2c(=O)oc3cc(S(=O)(=O)NCc4ccccc4)ccc32)CC1,0.47%
22,O=C1CCC/C1=c1\s/c(=C\c2cccnc2)c(=O)n1-c1ccccc1,-3.57%
23,CCCCCCCCC(=O)NNC(=O)c1c(O)c2ccccc2n(CCC)c1=O,1.3%
24,CCOC(=O)c1sc2nc(CC(=O)OC)nc(NCc3ccc(F)cc3)c2c1C,-2.66%
25,CC(NC(=O)c1cccc(N2CCCC2=O)c1)c1ccc2c(c1)OCCO2 (stereo not drawn),-0.45%

row,Compound,inhibition
1,COCC(N)(c1ccccc1)c1nc2ccccc2n1C (stereo not drawn),-3.7%
2,Cn1c(Cc2ccccc2)nnc1SCC(=O)N1CCCCC1,-3.96%
3,CCOC(=O)c1sc2nc(C)c3c(c2c1N)CC(C)(C)OC3,-1.95%
4,N#CCCN(C(=O)COC(=O)C1CCN(S(=O)(=O)c2cccs2)CC1)c1ccccc1,3.1%
5,CCOC(=O)C1C(=O)NC(c2ccccc2)=NC1c1ccc(O)c(OC)c1 (stereo not drawn),2.45%
6,CC(C)(C)C(=O)O/N=C(\N)Cc1ccc(-c2csnn2)cc1,-5.08%
7,c1csc(CNc2nc(-c3cccs3)nc3ccccc23)c1,9.19%
8,Clc1cccc(-c2nc(NCc3cccnc3)c3ccccc3n2)c1,74.3%
9,c1ccc(CNc2nc(-c3cccs3)nc3ccccc23)cc1,13.4%
10,c1ccc(-c2nc(NCc3cccnc3)c3ccccc3n2)cc1,7.56%
11,CCC(C)NC(=O)CN(c1cc(C)ccc1OC)S(C)(=O)=O (stereo not drawn),-5.3%
12,CCOc1ccc(-c2nnc(N3CCCCC3)c3ccccc23)cc1,-1.05%
13,c1nc(NCC2(N3CCOCC3)CCCCC2)c2ccsc2n1,-2.31%
14,O=S(=O)(c1ccccc1F)N1CCN(C(=S)NCc2ccccc2)CC1,-2.02%
15,O=C(Nc1cccc(F)c1)C1CCN(C(=O)c2ccc(Cl)cc2)CC1,-0.97%
16,CCN(CC(=O)Nc1ccc(C(=O)OC)cc1)Cc1ccccc1,7.78%
17,COc1ccc(N2CC(C(=O)Nc3nnc(SCC(=O)c4ccccc4)s3)CC2=O)cc1 (stereo not drawn),11.9%
18,CCN(CC)CCC(c1cc(OC)c(OC)c(OC)c1)c1c(OC)cc(OC)c2ccc(=O)oc12 (stereo not drawn),-19%
19,CCN(CC)CCC(c1cc(OC)c(OC)c(OC)c1)c1c(OC)cc(OC)c2c(C)cc(=O)oc12 (stereo not drawn),-8.36%
20,CCN(CC)CCC(c1ccc(N(C)C)cc1)c1c(OC)cc(OC)c2ccc(=O)oc12 (stereo not drawn),-0.96%
21,CCN(CC)CCC(c1cc(OC)c(OC)c(OC)c1)c1c(OC)cc(OC)c2c(-c3ccccc3)cc(=O)oc12 (stereo not drawn),12.6%
22,Cc1ccc(CNc2ncccc2-c2nc3cc(Cl)ccc3o2)cc1,-4.72%
23,COc1ccc(NC(=O)c2cccnc2Nc2ccc(OC)cc2)cc1,10.9%
